Experimental data published in PubChem BioAssay (NCATS).
The source made the active and inactive calls. Calls come from the whole dose curve; as a rule, active = well fitted curve in the direction sought with a large enough effect; inconclusive = small, poorly fitted or top-dose-only effect, or another doubt; inactive = no such curve, though single readings can be large or run the other way.

Molecular target: Galactokinase (Homo sapiens) (UniProt P51570)
Test: qHTS Validation Assay for Inhibitors of Human Galactokinase (GALK) (AID 493189)
Conditions: purified human GALK enzyme activity, qHTS 7-point titration; series mostly up to 57.5 µM
Source text: NIH Molecular Libraries Probe Production Centers Network [MLPCN]
NIH Chemical Genomics Center [NCGC]
Assay Submitter (PI): Kent Lai (University of Utah School of Medicine, 50 N Mario Capecchi Drive, Salt Lake City, UT 84132)
Inherited deficiency of galactose-1-phosphate uridyltransferase (GALT) can result in a potentially lethal disorder called Classic Galactosemia (OMIM 230400). Several lines of evidence indicate that an elevated level of galactose-1-phosphate (gal-1-p), the product of galactokinase (GALK), is a major, if not sole, pathogenic mechanism in patients with classic galactosemia. Therefore, finding inhibitors of GALK is a potential novel therapy for this inherent metabolic disease and is the long term goal of this project.
GALK (provided by the assay submitter) was assayed using ATP and D-(+)-Galactose (Sigma-Aldrich cat# G0750) as substrates. Promega Kinase-Glo Plus (cat# V3774) technology was used to detect the residual ATP following kinetic reaction. Briefly, the Kinase-Glo Plus contains Ultra-Glo [2] luciferase and D-luciferin which generates a bioluminescence signal from the remaining ATP.
NCGC Assay Protocol Summary:
Three uL/well of ATP-buffer solution (35 uM ATP, 20mM HEPES pH8.0, 5 mM MgCl2, 60 mM NaCl, 1 mM DTT, 0.01% BSA final concentration) was dispensed into 1536-well, assay plates (Greiner, solid white medium-binding plates) with Aurora Discovery BioRAPTR Flying Reagent Dispenser (FRD; Beckton-Dickenson). Compound solution (23 nL) was transferred to the assay plate using the Kalypsys 1536-pin tool. One uL/well GALK-galactose solution (5 nM GALK, 100 uM galactose, 20 mM HEPES pH8.0, 5 mM MgCl2, 60 mM NaCl, 1 mM DTT, 0.01% BSA final concentration) was then added using the FRD yielding a total kinase reaction volume of 4 uL/ well. After 1 hour of room temperature incubation, 4 uL Kinase-Glo Plus reagent was added for a final assay volume of 8 uL/ well. Luminescence was detected with the ViewLux plate reader (Perkin Elmer, Waltham, MA) after 10 min incubation using a 1 sec exposure time and 2x binning.

Sequence of Galactokinase (Homo sapiens) (P51570 whole entry, looked up): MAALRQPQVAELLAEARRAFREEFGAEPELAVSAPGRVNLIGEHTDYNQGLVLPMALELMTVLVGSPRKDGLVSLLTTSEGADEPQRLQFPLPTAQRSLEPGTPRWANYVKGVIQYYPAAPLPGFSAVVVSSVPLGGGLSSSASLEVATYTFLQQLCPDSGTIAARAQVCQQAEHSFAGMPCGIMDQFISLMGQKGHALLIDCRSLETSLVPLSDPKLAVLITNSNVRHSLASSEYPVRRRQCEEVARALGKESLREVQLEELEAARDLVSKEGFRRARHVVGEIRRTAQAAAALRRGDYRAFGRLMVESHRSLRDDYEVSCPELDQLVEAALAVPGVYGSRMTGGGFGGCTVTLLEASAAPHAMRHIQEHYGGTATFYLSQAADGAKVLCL

Q: With `CN1C[C@H](CNC(=O)OCc2ccccc2)C[C@@H]2c3cccc4c3c(cn4C)C[C@H]21` as the compound, how does the outcome read?
A: inactive

Q: With `O=c1[nH]c2ccccc2n1CCCN1CCC(n2c(=O)[nH]c3cc(Cl)ccc32)CC1` as the compound, how does the outcome read?
A: inactive

Q: With `C=C(C)[C@H]1Cc2c(ccc3c2O[C@@H]2COc4cc(OC)c(OC)cc4[C@@H]2C3=O)O1` as the compound, how does the outcome read?
A: inactive

Q: How did the outcome turn out when `Clc1cccc(N2CCNCC2)c1` was run?
A: inactive

Q: How did the outcome turn out when `NCC1(CC(=O)O)CCCCC1` was run?
A: inactive

Q: `O=c1[nH]c2ccccc2n1C1CCN(CCCC(c2ccc(F)cc2)c2ccc(F)cc2)CC1` was tested. Which outcome did it give?
A: inactive

Q: How did the outcome turn out when `CCn1cc(C(=O)O)c(=O)c2ccc(C)nc21` was run?
A: inactive

Q: For `CNCC(O)c1ccc(O)cc1` (centres undefined), which outcome is on record?
A: inactive

Q: `O=C1NCN(c2ccccc2)C12CCN(CC1COc3ccccc3O1)CC2` (centres undefined) was tested. Which outcome did it give?
A: inactive

Q: How did the outcome turn out when `COC[C@H]1OC(=O)c2coc3c2[C@@]1(C)C1=C(C3=O)C2CCC(=O)[C@@]2(C)C[C@H]1OC(C)=O` (some centres undefined) was run?
A: inactive

Q: How did the outcome turn out when `c1ccc(C2CC2)c(OCC2=NCCN2)c1` was run?
A: inactive

Q: How did the outcome turn out when `CCCC(C)(COC(N)=O)COC(=O)NC(C)C` (centres undefined) was run?
A: inactive

Q: `CCC1(C2=NCCN2)Cc2ccccc2O1` (centres undefined) was tested. Which outcome did it give?
A: inactive

Q: Which outcome does the source give for `NN=C(N)N` here?
A: inactive

Q: For `CC(CCc1ccccc1)NC(C)C(O)c1ccc(O)cc1` (centres undefined), which outcome is on record?
A: inactive

Q: Which outcome does the source give for `Cc1cccc(C)c1NC1=NCCCS1` here?
A: inactive

Q: `Cc1ncc(CNC(=O)N(CCCl)N=O)c(N)n1` was tested. Which outcome did it give?
A: inactive

Q: `N#CC(C#N)=Cc1ccc(O)c(O)c1` was tested. Which outcome did it give?
A: inactive

Q: Which outcome does the source give for `Cc1ccc(S(=O)(=O)N[C@@H](CCCCN)C(=O)CCl)cc1` here?
A: inactive

Q: For `Fc1ccc(C(OCCN2CCN(CCCc3ccccc3)CC2)c2ccc(F)cc2)cc1`, which outcome is on record?
A: inactive

Q: Which outcome does the source give for `NCC(CC(=O)O)c1ccc(Cl)cc1` (centres undefined) here?
A: inactive

Q: How did the outcome turn out when `COc1ccc(Cc2nccc3cc(OC)c(OC)cc23)cc1OC` was run?
A: inactive

Q: `CCCN1CCC[C@@H]2Cc3nc(N)ncc3C[C@H]21` was tested. Which outcome did it give?
A: inactive

Q: `COc1ccccc1N1CCNCC1` was tested. Which outcome did it give?
A: inactive

Q: How did the outcome turn out when `Nc1ccncc1` was run?
A: inactive

Q: With `NCC(O)c1ccc(O)cc1` (centres undefined) as the compound, how does the outcome read?
A: inactive

Q: For `CC(=O)[C@H]1CC[C@H]2[C@@H]3CC[C@H]4C[C@H](O)CC[C@]4(C)[C@H]3C(=O)C[C@]12C`, which outcome is on record?
A: inactive

Q: With `CC[N+](CC)(CC)CC` as the compound, how does the outcome read?
A: inactive

Q: How did the outcome turn out when `c1ccc2c(c1)OCC(C1=NCCN1)O2` (centres undefined) was run?
A: inactive
